# Laboratory results from PubChem BioAssay (Tox21).
# Records with an inconclusive call do not appear. Activity calls are given as the source filed them. Calls follow the shape of the full dose curve.
# Assay: p53 small molecule agonists, cell-based qHTS assay: qHTS cell viability counter screen (AID 1963581); also: nearly all actives have a fitted effect of over 45% in size
# Settings: p53RE-bla HCT-116 viability, ATP luminescence, 16 h; series mostly up to 66 µM; activity change, negative = cytotoxicity: at the top concentration
# From the text: National Center for Advancing Translational Sciences [NCATS]
# Division of Preclinical Innovation [DPI]
# U.S. Environmental Protection Agency [EPA]
# National Institutes of Environmental Health Sciences [NIEHS]
# National Toxicology Program [NTP]
# U.S. Food and Drug Administration [FDA]
# p53, a tumor suppressor protein, is activated following cellular insult, including DNA damage and other cellular stresses. The activation of p53 regulates cell fate by inducing DNA repair, cell cycle arrest, apoptosis, or cellular senescence. The activation of p53, therefore, is a good indicator of DNA damage and other cellular stresses. The CellSensor p53RE-bla HCT-116 cell line (Invitrogen) contains a stably integrated beta-lactamase reporter gene under control of the p53 response elements. The activation of the reporter gene under culture conditions can be detected by fluorescence intensity. This cell line was used to screen the Tox21 compound library in a 1536-well plate format and to identify agonists that activate the p53 signaling pathway. The cytotoxicity of the Tox21 compound library against the p53 RE-bla HCT-116 cell line was tested in parallel by measuring the intra cellular ATP content in the same wells.
# Tox21 Assay Protocol Summary:
# The p53RE-bla cells were dispensed at 4,000 cells/5 ul/well in 1536-well black wall/clear bottom plates using a Multidrop dispenser. After the assay plates were incubated at a 37 C/5% CO2 incubator for 5 hours, 23 nL of compounds dissolved in DMSO, positive controls or DMSO only was transferred to the assay plate by a pin tool. The plates were incubated at 37 C for 16 hours. After 1 uL of LiveBLAzerTM B/G FRET substrate was added using a Flying Reagent Dispenser, the plates were incubated at room temperature for 2 hours, and fluorescence intensity was measured by an Envision plate reader. For cell viability readout that measures cytotoxicity, 4 ul/well of CellTiter-Glo reagent was added into the assay plates using a Flying Reagent Dispenser. After 30 min incubation at room temperature, the luminescence intensity in the plates was measured using a ViewLux plate reader.
# % is scaled to controls: 0 for no effect and ±100 for the full control effect; potency is read from the fitted curve at half-maximal effect.
SMILES,"activity change, negative = cytotoxicity",Potency
CO[Si](CCCNc1ccccc1)(OC)OC,6.39% (inactive),–
O=C(O)c1ccc(Cl)cc1Cl,9.17% (inactive),–
O=C(O)c1cn(C2CC2)c2cc(Cl)c(F)cc2c1=O,3.38% [at 30.3 µM] (inactive),–
CC(C)NCC(O)c1ccc(NS(C)(=O)=O)cc1 (stereo not given),0% (inactive),–
CC[N+](CC)(CCNC(=O)C(=O)NCC[N+](CC)(CC)Cc1ccccc1Cl)Cc1ccccc1Cl,19.2% [at 30.3 µM] (inactive),–
CC(C(=O)O)c1cccc(Oc2ccccc2)c1 (stereo not given),0.151% [at 30.3 µM] (inactive),–
C=CCCCC,0% (inactive),–
CCCCC/C=C\CCC=O,-11.8% (inactive),–
CCOC(=O)C1=C(C)NC(C)=C(C(=O)OC)C1c1cccc(Cl)c1Cl (stereo not given),9.79% [at 30.3 µM] (inactive),–
CCc1nccnc1C,-11% (inactive),–
NC12CC3CC(CC(C3)C1)C2,-5.65% [at 30.3 µM] (inactive),–
CCOC(=O)/C=C/C(=O)OCC,-10.4% (inactive),–
O=C(O)c1ccncc1,-0.716% (inactive),–
CCO[Si](C)(CCCOCC1CO1)OCC (stereo not given),-4.56% (inactive),–
C[C@H](N)C(=O)N[C@@H](C)C(=O)NC1[C@H]2CN(c3nc4c(cc3F)c(=O)c(C(=O)O)cn4-c3ccc(F)cc3F)C[C@@H]12 (stereo not given in full),3.8% [at 30.3 µM] (inactive),–
CN(C[C@@H](CC[N+]12CCC(C3CCCCC3)(CC1)CC2)c1ccc(Cl)c(Cl)c1)C(=O)c1cc(C(F)(F)F)cc(C(F)(F)F)c1,-1.42% (inactive),–
CC1CCCCC1,12.2% (inactive),–
Clc1cc(Cl)nc(Cl)n1,1.72% (inactive),–
C=CC(=O)OCC1CCCO1 (stereo not given),-13% (inactive),–
C=C[Si](C)(C)Cl,-0.14% [at 5.99 µM] (inactive),–

SMILES,"activity change, negative = cytotoxicity",Potency
CC1(C)[C@H]2CC[C@]1(C)C(=O)C2,11.8% (inactive),–
Oc1ccccc1C=NCc1ccccc1,-4.11% [at 30.3 µM] (inactive),–
O=C(O)C(Cc1cc(I)c(O)c(I)c1)c1ccccc1 (stereo not given),-4.87% [at 30.3 µM] (inactive),–
Cc1cc(-c2ccccc2)nnc1NCCN1CCOCC1,2.75% [at 30.3 µM] (inactive),–
CCCCCCCC[P+](CCCCCCCC)(CCCCCCCC)CCCCCCCC,–,2560 nM (active)
O=C(CCCCCCCCc1cccnc1)N1CCC(C=C(c2ccccc2)c2ccccc2)CC1,6.59% (inactive),–
O=C(NC(Cc1cc(=O)[nH]c2ccccc12)C(=O)O)c1ccc(Cl)cc1 (stereo not given),11.9% [at 30.3 µM] (inactive),–
O=C(O)c1cc(O)c2ccccc2c1O,-22.9% (inactive),–
Nc1ccc(C(=O)Oc2ccccc2)c(O)c1,-3.4% [at 30.3 µM] (inactive),–
c1ccc2c(CC3=NCCN3)cccc2c1,-6.63% [at 30.3 µM] (inactive),–
CC1=CCC2C(C1)C2(C)C (stereo not given),-10.3% (inactive),–
[Cu+],-13.7% (inactive),–
C[C@H]1O[C@@H](n2cc(F)c(=O)[nH]c2=O)[C@H](O)[C@@H]1O,-27.4% [at 30.3 µM] (inactive),–
CCCCCCCC(=O)OCC,10.7% (inactive),–
CCCCCCCC/C=C/C(=O)O,-5.41% [at 30.3 µM] (inactive),–
CC(C)(C)C1CCC(=O)CC1,10.4% (inactive),–
O=Cc1ccc(F)c(Br)c1,0.417% (inactive),–
C=CC(=C)CC/C=C(\C)CCC=C(C)C,2.84% [at 13.5 µM] (inactive),–
CCN(CC)CCNC(=O)c1cc(Cl)c(N)cc1OC,0.126% [at 30.3 µM] (inactive),–
Cc1cc(C(C)(C)C)c(O)c(C)c1Cn1c(=O)n(Cc2c(C)cc(C(C)(C)C)c(O)c2C)c(=O)n(Cc2c(C)cc(C(C)(C)C)c(O)c2C)c1=O,15.7% (inactive),–
